Test results from PubChem BioAssay (NCATS).
Records with an inconclusive call do not appear. For some assays here: Potency and affinity values are given separately. Calls of active or inactive are those of the source. Unless noted, how the calls were made is not given here.

Legend:
[1] = Ebola virus entry assay, green fluorescence channel
[2] = Ebola virus entry assay, blue channel fluorescence
[3] = Ebola virus entry assay, ratio channel
[4] = Ebola virus entry assay, green channel fluorescence
[5] = Ebola virus entry assay, reporter ratio channel; Channel type: primary
[6] = Ebola virus entry assay, blue channel (ratio component)
[7] = qHTS assay for measurement of the activity of small molecule inhibitors on Zika virus induced Caspase-3 activity in human iPSC derived neural progenitor cells (hNPCs) (AID 1224857; active means well fitted inhibition curve with a large enough effect; further: % of control where 0% means no effect; nearly all actives have a fitted effect of over 65% in size); conditions: hNPCs ZIKV-induced caspase-3/7, Caspase-Glo luminescence, 6 h; series mostly up to 45.7 µM
Method in brief: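 hNPCs seeded 350 cells/well, cultured 16–20 h; compounds added 1 h before ZIKV (2 FFU/cell), 37 C 6 h. Caspase-Glo 3/7 luminescence after 30 min RT; % inhibition from induction scaled to uninfected (0%) and infected (100%) wells.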

[8] = qHTS assay for measurement of the activity of small molecule inhibitors on Zika virus induced Caspase-3 activity in human astrocytoma cells (AID 1224859; active means well fitted inhibition curve with a large enough effect;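 further: plate controls were ZIKV-infected untreated cells for no effect and uninfected cells for full effect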); conditions: SNB-19 ZIKV-induced caspase-3/7, luminescence, 6 h; series mostly up to 45.7 µM
Method in brief: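 Luminescence read-out (Caspase-Glo 3/7, 30 min RT) of caspase activity in SNB-19 cells infected 6 h with ZIKV, 2 FFU/cell, after 1 h compound pretreatment; % inhibition from induction normalised to uninfected (0%) and infected (100%) wells.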
Wherever efficacy is given: 0% is about no effect.

CCCCN(CCN(CCCC)C(=O)N1CCOCC1)C(=O)N1CCOCC1
inactive: efficacy [1] 15.6% | outcome [2] | outcome [3] | outcome [4] | outcome [5] | outcome [6]

Oc1c(I)cc(Cl)c2cccnc12
inactive: efficacy [1] 46.4% | outcome [2] | outcome [3] | outcome [4] | outcome [5] | outcome [6]

C[C@]12CC[C@@H]3c4ccc(O)cc4CC[C@H]3[C@@H]1CC[C@@H]2OC(=O)CCC1CCCC1
inactive: efficacy [1] 23.9% | outcome [2] | outcome [3] | outcome [4] | outcome [5] | outcome [6]

CCOC(=O)NC(C)(C)Cc1ccc(Cl)cc1
inactive: efficacy [1] -26.2% | outcome [2] | outcome [3] | outcome [4] | outcome [5] | outcome [6] | Potency [7] | outcome [8]

CCN(CC)CCNC(=O)c1cc(Br)c(N)cc1OC
inactive: efficacy [1] 15.9% | outcome [2] | outcome [3] | outcome [4] | outcome [5] | outcome [6]

COc1ccc2c(c1)C(=O)N(CCc1ccc(S(=O)(=O)NC(=O)NC3CCCCC3)cc1)C(=O)C2(C)C
inactive: efficacy [1] -16.1% | outcome [2] | outcome [3] | outcome [4] | outcome [5] | outcome [6]
